# Assay outcomes deposited in PubChem BioAssay by several laboratories.
# JMJD2C inh – inhibitors of human GASC-1 (JMJD2C) demethylase; Q9H3R0; inhibition, % at 2.35 µM; GST-JMJD2C(1-420) H3K9me3 demethylation, DELFIA europium; hit rate 0.069% among 330,000; AID 2099;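 active = more than half of a compound's replicate wells show inhibition beyond 50%, single wells judged on their own value; inconclusive = some, but no more than half, of replicates pass 50% inhibition; inactive = no replicate passes 50% inhibition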;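 also: signal counts dimethyl H3K9 product captured on neutravidin plate; 0% = median of DMSO wells and 100% = 0.3 times that DMSO median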
# Target sequence (Q9H3R0 1-420 limits assumed): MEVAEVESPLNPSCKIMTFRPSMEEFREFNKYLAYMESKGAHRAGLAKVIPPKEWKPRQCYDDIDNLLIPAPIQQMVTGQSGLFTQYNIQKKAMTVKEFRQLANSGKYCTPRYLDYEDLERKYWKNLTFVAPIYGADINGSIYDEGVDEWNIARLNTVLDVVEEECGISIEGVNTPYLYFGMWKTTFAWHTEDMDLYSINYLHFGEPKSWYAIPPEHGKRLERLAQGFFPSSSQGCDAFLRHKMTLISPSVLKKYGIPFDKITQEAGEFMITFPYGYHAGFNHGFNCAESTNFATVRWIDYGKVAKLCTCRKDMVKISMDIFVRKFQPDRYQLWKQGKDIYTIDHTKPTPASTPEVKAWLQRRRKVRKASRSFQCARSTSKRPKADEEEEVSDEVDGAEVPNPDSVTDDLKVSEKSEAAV
# VLA-4 inh – inhibition in a human VLA-4 binding assay. P13612. VLA-4 expressing cells, ligand binding flow cytometry. inhibition, % (about 7 µM as worked out from the volumes in the protocol). hit rate 0.2% among 330,000. AID 2557; in the data active = inhibition above about 50%
# ABCB6 inh 2 – human ABCB6 transporter inhibition; Q9NP58; K562-ABCB6 porphyrin accumulation, flow cytometry, 1 h; stronger effect = lower value; fluorescence ratio to DMSO, % at 10 µM; hit rate 0.19% among 360,000;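 active = fluorescence ratio to DMSO below 75%, the collection mean minus 3 SD; inconclusive = too few cells collected in the well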;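 also: signal is porphyrin accumulated inside mitochondria; 100% equals median channel fluorescence of DMSO control wells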
# PolyA inh – yeast polyadenylation inhibition | S. cerevisiae SKY197-pL101 polyadenylation reporter, beta-gal luminescence; efflux-impaired pdr1/pdr3 knockout yeast; score 100 = 6 SD above DMSO | hit rate 0.02% among 300,000 | AID 1875 | activity score, % at 12 µM;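 active = lowest replicate activity score at least 50, where 100 means six control SD above control mean; inconclusive = lowest score under 50 but half or more replicates reach 50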;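 also: yeast exposed to compound for 9 h at 30 °C; higher score means more reporter readthrough which indicates perturbed polyadenylation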
# VLA-4 allo CP – confirmation of allosteric modulators of human VLA-4 integrin; shares compounds with VLA-4 inh; U937 cells, HUTS-21 LIBS mAb binding, flow cytometry; LDV ligand present at threefold Kd; inhibition, % at 6.7 µM; hit rate 2% among 1,300; in the data active = inhibition above about 40%;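 also: 0% = ligand without compound and 100% = no ligand background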
# * marks the source's active call; other numbers are inactive results; ? = inconclusive; nt = not tested or not shown; ! = a repeat was not active. This is a sample that favours compounds with a hit; in the whole collection about 0.44% have one here.
SMILES,JMJD2C inh,VLA-4 inh,ABCB6 inh 2,PolyA inh,VLA-4 allo CP
CC(=O)N1N=C(c2cccc([N+](=O)[O-])c2)OC1c1ccccc1Cl (stereo not drawn),8,12,97,-21,nt
CCCCN(C)C1CCN(C(=S)Nc2cccc(SC)c2)CC1,6,-1,96,17,nt
CCOC(=O)c1sc2nc(C)nc(SCC(=O)N(C)C3CCS(=O)(=O)C3)c2c1C (stereo not drawn),7,42,90,8,-10
CN(C)c1ccc(CNS(=O)(=O)c2ccc3c(c2)C(C)(C)C(=O)N3C)cc1,-25,52*,98,7,-1
Cn1c(=O)c2ncn(CC(=O)NCCOc3ccc(C(C)(C)C)cc3)c2n(C)c1=O,-2,nt,87,11,nt
CCCC[C@@H]1C=C(C(=O)O)[C@H](c2ccc(Cl)cc2)N1S(=O)(=O)c1ccc(C)cc1,-1,39,98,nt,4
C=CCn1c(O)c(C2=c3ccccc3=NC2=O)c2ccccc21,2,51*,96,-23,0
Cc1cc(Oc2ccccc2)nc(SCC(=O)Nc2ccc(Cl)c(Cl)c2)n1,1,-1,94,-10,nt
C=CCn1c(SCC(=O)Nc2c(C)n(C)n(-c3ccccc3)c2=O)nc2scc(-c3ccccc3)c2c1=O,18,8,86,4,nt
CC(NC(=O)NC1CCCCC1)c1ccc2c(c1)OCO2 (stereo not drawn),5,41,103,-2,8
CC(=O)Nc1nc(COc2ccc3ccccc3c2)cs1,9,56*,97,-14,5
COc1ccc(-c2nnc3n2N=C(C)CS3)cc1,1,20,95,-3,nt
COc1ccc(-n2c(=S)[nH]c3cc(C(=O)NCCCN4CCOCC4)ccc3c2=O)cc1OC,5,56*,103,-19,-9
COc1cc(/C=C2\SC(=S)N(C(Cc3ccccc3)C(=O)O)C2=O)ccc1O (stereo not drawn),5,-19,103,42,nt
O=C1CCc2ccc(NC(=O)C3CC3)cc2N1,14,55*,99,-7,-9
CCc1ccc(C2C3=C(CC(C)(C)CC3=O)Nc3c2c(=O)[nH]c2nc(C)nn32)cc1 (stereo not drawn),-12,57*,102,3,6
COc1ccc(NC(=O)C2CC(=O)OC2c2ccccc2)cc1 (stereo not drawn),11,11,105,-17,nt
Cc1ccc(C(=O)N/N=c2\sc3ccccc3n2C)cc1,-1,49,94,?,-7
CSc1ccc(CN2C(=O)C(C)Oc3c(C(C)=O)cccc32)cc1 (stereo not drawn),nt,nt,97,nt,nt
Cc1ccccc1SCC(=O)NCC1(N2CCCCC2)CCCCC1,nt,nt,93,nt,nt
COc1ccc(-c2nc(C)ncc2-c2ccc(Cl)cc2)c(O)c1,2,68*,109,2,21
C=C(C)CN(CC)C(=O)CN1C(=O)NC(C)(c2ccc3ccccc3c2)C1=O (stereo not drawn),-3,50*,97,-3,-13
Cc1cccc(N2C(=O)NC3(CCCCC3)C2=O)c1,-26,-2,100,-2,nt
Nc1nc(Br)c2c(F)cccc2c1-c1ccc(Cl)cc1,6,1,95,-47,nt
CCC(C)N(C(=O)COC(=O)CNC(=O)c1sc2ccccc2c1Cl)C1CCS(=O)(=O)C1 (stereo not drawn),-10,-17,98,-5,nt
SMILES,JMJD2C inh,VLA-4 inh,ABCB6 inh 2,PolyA inh,VLA-4 allo CP
COc1ccc(-n2c(=S)[nH]c3cc(C(=O)NCCCN4CCCC4=O)ccc3c2=O)cc1OC,1,0,92,6,nt
CCN(CC(=O)Nc1ccc(NC(C)=O)cc1)C(=O)CN1C(=O)NC(C)(c2ccc3ccccc3c2)C1=O (stereo not drawn),nt,nt,99,nt,nt
C[C@H](CO)N1C[C@H](C)[C@@H](CN(C)C(=O)Nc2ccccc2)Oc2c(NC(=O)Cc3ccccc3)cccc2C1=O,9,-5,93,nt,nt
Cc1ccccc1-c1nc2cc(Cl)ccc2o1,3,7,99,0,nt
S=c1[nH]nc(Cc2cccs2)n1-c1ccccc1,-15,-10,97,12,nt
O=C(O)c1cccc(Nc2nc(Nc3ccccc3)nc(N3CCCC3)n2)c1,9,4,109,-18,nt
CCN(CC)CCCOC(=O)C1(c2ccccc2)CCCC1,7,25,96,0,nt
CN1CCc2nc(SCC(=O)Nc3ccc(Cl)cc3)c(C#N)cc2C1,5,106*,102,-2,-3
CCCCN(CCCC)CCn1cnc2c([nH]c3ccc(OC)cc32)c1=O,5,-4,99,2,-12
CCOc1cc(/C=N/Nc2ccc(C(=O)O)cc2)ccc1OC(=O)c1ccccc1C,-14,2,94,11,nt
COCCCN(CC(=O)NCc1ccccc1)S(=O)(=O)c1ccc(C)cc1,11,13,94,0,4
COc1ccc(CC(=O)NNC(=O)CSc2ccc(C)cc2)cc1,-29,53*,99,-4,4
COC(=O)CSc1nnc(Cc2cc(=O)[nH]c(=O)[nH]2)n1-c1cccc(OC)c1,-11,13,105,-16,nt
O=C(CN1C(=O)c2ccccc2S1(=O)=O)NC1CC2CCC1C2 (stereo not drawn),-1,51*,106,?,5
CCCn1c(=O)c(C(=O)NCCc2ccc(Cl)cc2)c(O)c2ccccc21,0,5,98,-8,nt
Cc1cc(C)cc(N(CC(=O)NC2CCC(C)CC2)S(=O)(=O)c2c(C)[nH]c(=O)[nH]c2=O)c1 (stereo not drawn),3,6,93,22,nt
CCSc1nnc(Cc2cc(=O)[nH]c(=O)[nH]2)n1-c1ccc(Cl)cc1,17,-10,105,0,nt
Nc1ncnc2c1ncn2[C@@H]1O[C@H](CO)[C@@H](O)[C@@H]1O,-1,-23,99,-6,2
COc1ccccc1N1CCN(C(=O)c2ccc3[nH]c(C)c(C)c3c2)CC1,14,50*,96,-3,26
CCC(=NNC(=O)c1cccc(S(=O)(=O)N2CCOCC2)c1)c1ccccc1,0,50*,?,nt,6
COc1cc(OC)cc(-c2sc3ccc(OC)cc3c2-c2ccc(OCCN3CCCCC3)cc2)c1,nt,nt,110,nt,0
Cc1ccc(NC(=O)C2CCCN2C(=O)Oc2ccccc2)c(C)c1 (stereo not drawn),7,-7,101,-1,nt
CC(NC(=O)NC12CC3CC(CC(C3)C1)C2)c1ccc2c(c1)OCO2 (stereo not drawn),7,14,98,-2,nt
COc1ccccc1C(=O)Nc1cc2cc(Br)ccc2oc1=O,-3,-11,80,-26,nt
Cc1cnc(NC(=O)C2(c3ccccc3)CC2)s1,-8,3,95,11,nt
COc1ccc(C(=O)N/N=C/c2cc(Br)ccc2O)cc1OC,3,6,96,-10,nt
O=c1[nH]cnc2c1nc(SCc1ccccc1)n2C1OC(CO)C(O)C1O (stereo not drawn),1,51*,99,13,8
O=Cc1cnc(N2CCN(c3ccccc3)CC2)s1,-3,52*,100,0,1
CSc1ccc2c(c1)C(N1CCN(C)CC1)Cc1ccccc1S2 (stereo not drawn),-13,55*!,98,4,22
COc1ccc2[nH]c3c(N4CCC(O)(c5cccc(C(F)(F)F)c5)CC4)ncnc3c2c1,-8,3,95,9,nt
